# In the library only some 3.6% were active in any assay of this set; here they are far more common.
# TROY signal inh = TROY signaling inhibition; Q293 LMP1-TROYcd NF-kB luciferase reporter, 4 h; inhibition, % at 10 µM; 360,000 compounds, 0.98% hits;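 active = compounds whose plate-normalised and pattern-corrected inhibition of the luciferase reporter signal at the single screening dose is 50% or more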
# HSF-1 act = increases HSF-1 driven luciferase reporter signal; NIH3T3-HGL HSF-1 luciferase reporter, MG132, 8 h; 100% = twice DMSO control signal; activation, % at 9 µM; 300,000 compounds, 1.7% hits; AID 504408;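 active = mean replicate activation of at least 50% with a set share of replicates each reaching 50%; inconclusive = only one of those two conditions met; inactive = mean below 50% and too few replicates reaching it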
# LGR2 antag = blocks bursicon-induced cAMP signaling via Drosophila LGR2; inhibition, % at 9.99 µM; AID 720647; HEK293 LGR2, CRE-luciferase, bursicon-stimulated, 4 h; 380,000 compounds, 0.35% hits;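 active = drop in luminescence signal, shown as inhibition above about 50% in the replicate tests, limit read from the data, passing the limit was not always enough; inconclusive = probably only some replicates passing the limit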;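 also: agonist challenge used bursicon conditioned medium at about half maximal strength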
# EBV LMP1 NFkB = reduces LMP1-driven NF-kappaB luciferase signal; LMP1-induced NF-kappaB luciferase reporter cells, luminescence; inhibition, % at 12.5 µM; 350,000 compounds, 0.69% hits; AID 504558; in the data active = inhibition above about 41%; inconclusive = no clear call, values can overlap the other calls
# TWEAK Fn14 block = TWEAK-Fn14 signaling inhibition. TWEAK-stimulated Fn14 reporter cells, luciferase luminescence, 8 h. inhibition, % at 10 µM. 360,000 compounds, 2% hits; in the data active = inhibition above about 50%
# HSF1 inhib = HSF1 inhibition. NIH3T3-HGL HSE-luciferase, MG132-induced, luminescence 8 h; hits give low values. activity change, negative = inhibition, % at 7.5 µM (by protocol). 300,000 compounds, 0.77% hits. AID 2098;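 active = more than half of replicate wells show activity change below -50%, luminescence cut by over half; inconclusive = some wells, but at most half, below -50%; inactive = no replicate well below -50%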;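 also: luciferase reports HSF-1 transcriptional activity via heat shock element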
# A number is an active result; n = inactive; u = inconclusive; x = not tested or not shown.
SMILES,TROY signal inh,HSF-1 act,LGR2 antag,EBV LMP1 NFkB,TWEAK Fn14 block,HSF1 inhib
O=C(Nc1ccccc1F)N(CCCN1CCOCC1)Cc1cc2cc3c(cc2[nH]c1=O)OCCO3,57.9,n,x,n,n,n
COC(=O)c1ccccc1S(=O)(=O)NNC(=O)Nc1ccccc1,n,n,58,n,69,n
CCSc1nnc(NC(=O)C(C)C)s1,n,n,n,n,n,n
O=C(C[C@H]1CC[C@H]2[C@@H](COC[C@@H](O)CN2S(=O)(=O)c2ccccc2F)O1)NCc1ccccc1F,x,x,n,x,x,x
O=C(Nc1cccc(Cl)c1)Nc1cnccn1,n,n,n,n,n,n
CC(C)C#Cc1cnc2c(c1)C(=O)N([C@@H](C)CO)C[C@@H](C)[C@H](CN(C)C(=O)Nc1cccc(F)c1)O2,x,x,n,x,x,x
COc1cccc(NC(=O)c2cc3ccccc3oc2=O)c1,n,u,n,n,86,n
CC(C)(C)c1ccc(/C=N/NC(=O)c2ccccn2)cc1,52.3,n,86.4,n,71.0,n
Cc1nc2ccc(NC(=O)c3ccc(Cl)c(S(=O)(=O)N(C)c4ccccc4)c3)cc2s1,56,n,n,n,96,n
O=c1[nH]c(/C=C/c2ccc(Br)cc2)nc2ccccc12,n,64.6,n,n,n,n
O=C(NCC1CC1)[C@@H]1[C@@H](CO)[C@@H]2Cn3c(ccc(C4=CCCCC4)c3=O)[C@@H]2N1Cc1ccccc1F,x,x,n,x,x,x
COc1ccc(Cl)cc1S(=O)(=O)N1CCC(C(=O)NCCc2ccccc2)CC1,n,n,n,n,n,-79
CCCCN(CC)c1nc(-c2ccncc2)nc2ccccc12,n,n,x,n,57,n
Cc1nc2ccccc2c(N)c1C(=O)/C=C/c1ccccc1,n,64,n,n,n,n
O=C(O)/C=C/c1cnn(-c2ccccc2)c1,n,n,58.8,n,67.1,n
COc1ccccc1NC(=O)Nc1ccc2c(c1)OCCO2,n,n,x,n,n,n
C[C@@H]1CN([C@@H](C)CO)S(=O)(=O)c2ccc(-c3ccccc3F)cc2O[C@@H]1CN(C)Cc1ccncc1,x,x,n,x,x,x
CCC(C(=O)NC(C)(C)C)N(Cc1ccccc1Cl)C(=O)c1snc(C(N)=O)c1N (stereo unspecified),n,n,n,n,n,n
Cc1noc(C)c1S(=O)(=O)Nc1ccc2c(c1)CC(=O)N([C@H](C)CO)C[C@@H](C)[C@@H](CN(C)S(=O)(=O)c1ccc(Cl)cc1)O2,x,x,n,x,x,x
O=C(Nc1cccc(Cl)c1)N1CCC(CO)(CCOc2ccccc2)CC1,n,95,n,n,n,n
COc1ccc(/C=C/C(=O)C23CC4CC(CC(C4)C2)C3)cc1CN1CCOCC1,n,122.1,n,n,n,n
COCC(=O)N1C[C@H](C)[C@@H](OC)CN(C)C(=O)c2ccc(NC(=O)Nc3ccccc3)cc2OC[C@@H]1C,x,x,n,x,x,x
CC(=O)c1ccc(NC(=O)Nc2ccc(Cl)cc2)cc1,n,n,n,n,n,n
COc1ccccc1N1CCN(/N=C/C(Cl)=C/c2ccccc2)CC1,n,55,n,n,n,n
CCOC(=O)c1cccc(NC(=O)CCS(=O)(=O)c2cccs2)c1,n,n,x,n,n,n
SMILES,TROY signal inh,HSF-1 act,LGR2 antag,EBV LMP1 NFkB,TWEAK Fn14 block,HSF1 inhib
COc1ccc(S(=O)(=O)n2nc(OC(=O)c3ccccc3)cc2N)cc1,n,n,x,n,n,n
CCC1CSC(Nc2ccc(C(=O)/C=C/c3cccc(C)c3)cc2)=N1 (stereo unspecified),n,74.7,x,n,51.8,n
O=C(C[C@@H]1CC[C@@H]2[C@H](COC[C@@H](O)CN2C(=O)Nc2cc(Cl)cc(Cl)c2)O1)NCC1CCCCC1,x,x,n,x,x,x
CN(C)c1nc(N)nc(CSc2nnnn2-c2ccc(F)cc2)n1,n,60,n,n,n,n
CCCNC(=O)N1[C@H](CO)[C@@H](c2ccc(C3=CCCC3)cc2)[C@@H]1CNC(=O)CC,x,x,n,x,x,x
CCCNC(=O)C[C@@H]1C[C@@H]2c3cc(NC(=O)Cc4ccncc4)ccc3O[C@@H]2[C@@H](CO)O1,x,x,n,x,x,x
COc1cc(/C=C2\SC(=Nc3ccccc3)N(CCc3c[nH]c4ccccc34)C2=O)ccc1OC(C)C(=O)O (stereo unspecified),59,n,n,n,n,n
Clc1ncccc1-c1nc2ccccc2s1,n,n,n,n,n,n
N#Cc1ccc(-c2ccc3c(c2)[C@H]2[C@H](CCN2C(=O)c2ccncc2)[C@H](CO)N3)cc1,x,x,n,x,x,x
Cc1ccccc1-c1cnc2c(c1)C(=O)N([C@H](C)CO)C[C@H](C)[C@@H](CN(C)C(=O)c1ccc(F)cc1)O2,x,x,n,x,x,x
CCc1cc(SC#N)cc(C)c1NC(=O)CCl,n,112.8,x,n,n,n
C[C@H](CO)N1C[C@H](C)[C@@H](CN(C)CC2CC2)OCCCC[C@H](C)Oc2ccc(NS(=O)(=O)c3ccc(F)cc3)cc2C1=O,x,x,n,x,x,x
CCOC(=O)C(CN1CCCC1)c1ccccc1 (stereo unspecified),n,n,n,n,n,n
Cc1ccc(S(=O)(=O)c2cc3cc(Br)ccc3oc2=O)cc1,n,n,n,n,80,n
COCCOC(=O)c1c(NC(=O)CN2CCc3ccccc32)sc(C(N)=O)c1C,n,n,n,n,n,n
Cc1ccc(C(=O)Nc2sc3c(c2C(=O)O)CCCCC3)o1,n,n,n,n,64.8,n
O=C(Nc1nc2ccccc2[nH]1)C1CC(=O)N(c2ccc3c(c2)OCCO3)C1 (stereo unspecified),n,n,x,n,69,n
COc1ccc(C(=O)Nc2ccc3c(c2)OC[C@H](C)N(C)C[C@H](C)[C@@H](OC)CN(C)C3=O)cc1,x,x,n,x,x,x
COc1nc(C)ccc1-c1noc(-c2ccccn2)n1,n,n,n,n,n,n
COc1ccc(/C=C2\SC(=S)N(CCC(=O)N3CCCCC3)C2=O)cc1,n,n,n,n,50,n
Cc1onc(-c2ccccc2Cl)c1C(=O)NNC(=O)c1cccc(F)c1,n,n,n,n,76,n
CCOC(=O)c1cccc(NC(=O)CCS(=O)(=O)c2ccc(Br)s2)c1,n,n,x,n,n,-91.6
CCOC(=O)c1ccc(N2Cc3ccccc3C2=NC(=O)c2cccc([N+](=O)[O-])c2)cc1,n,68.2,n,n,n,n
N#CC(C#N)=Cc1cc2ccccc2nc1N1CCOCC1,n,n,n,n,n,n
C[C@H]1CN([C@@H](C)CO)C(=O)c2cccc(NS(=O)(=O)c3ccc(F)cc3)c2O[C@H]1CN(C)CC1CC1,x,x,n,x,x,x
SMILES,TROY signal inh,HSF-1 act,LGR2 antag,EBV LMP1 NFkB,TWEAK Fn14 block,HSF1 inhib
CCCCN(CCCC)S(=O)(=O)c1ccc(NC(=O)Cc2cccs2)cc1,51,n,x,n,n,n
Cc1cc(C)c(C)c(S(=O)(=O)NCc2ccco2)c1C,x,78,x,x,x,n
COc1cc(NC(=O)Nc2ccccc2)c(OC)cc1NC(=O)CN1CCCCC1,x,n,x,n,78,n
O=C(Nc1ccc(F)cc1)N1C[C@@H]2[C@H](c3ccccc31)[C@H](CO)N2C(=O)c1ccc(F)cc1,x,x,n,x,x,x
CCC(=O)Nc1ccc2c(c1)C(=O)N(C)C[C@@H](OC)[C@@H](C)CN(C(=O)c1ccncc1)[C@H](C)CO2,x,x,n,x,x,x
Cn1nnnc1SCc1cn2cccnc2n1,x,n,x,n,87,n
CCOC(=O)NC(=O)/C(C#N)=N/Nc1c(F)cccc1F,n,64,x,n,n,n
O=[N+]([O-])c1cccc(N=Nc2ccc(O)cc2O)c1,n,x,n,n,59,x
